In PubChem BioAssay:
Active and inactive are the calls of the source. Unless noted, the rule behind the calls is not given here.

Tests used:
[1] = system: XIP peptide (Xip251-270) binding; test: small-molecule binders of XIP peptide, primary screen, biochemical, small-molecule microarray, fluorescence 635/667 nm, 0.1 µg/mL protein (AID 1182); conditions: fluorescent protein binding, 635 nm, higher = more signal, called active from +8 up or from −8 down
XIP peptide (Xip251-270) = test: small-molecule binders of XIP peptide, primary screen, biochemical, small-molecule microarray, fluorescence 635/667 nm, 0.5 µg/mL protein (AID 1183); conditions: small-molecule microarray binding, fluorescence 635 nm; higher = more signal
[2] = Plasmodium falciparum growth inhibition, primary screen, strain 3D7, DAPI fluorescence, 100 nL (AID 1184);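 note: parasites grown inside human red blood cells in medium with human serum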; conditions: P. falciparum 3D7 growth, 3 d, higher = more signal
[3] = biological target: Homeobox protein Hox-A13 (Mus musculus) (UniProt Q62424); test: inhibitors of HoxA13-DNA binding, primary screen, biochemical, fluorescence polarization, labeled oligonucleotide (AID 1185); conditions: 15 min, higher = more signal, called active from +8 up or from −8 down
Homeobox protein Hox-A13 (Mus musculus), sequence (Q62424 whole entry, looked up): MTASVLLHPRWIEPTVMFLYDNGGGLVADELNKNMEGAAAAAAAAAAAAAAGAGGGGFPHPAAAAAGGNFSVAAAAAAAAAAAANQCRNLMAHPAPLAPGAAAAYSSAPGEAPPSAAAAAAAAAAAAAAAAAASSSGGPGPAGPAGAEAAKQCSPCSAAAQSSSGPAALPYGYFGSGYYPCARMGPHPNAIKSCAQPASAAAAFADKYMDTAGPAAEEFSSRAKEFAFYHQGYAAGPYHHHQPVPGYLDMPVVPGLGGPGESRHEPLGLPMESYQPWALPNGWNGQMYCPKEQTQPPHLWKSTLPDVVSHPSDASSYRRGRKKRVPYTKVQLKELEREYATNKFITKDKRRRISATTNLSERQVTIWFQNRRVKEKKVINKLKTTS

[4] = inhibitors of hydroxyurea-induced Chk1 phosphorylation, primary screen, imaging, HeLa, phospho-Chk1 antibody, percent positive cells (AID 1186); conditions: hydroxyurea-induced phospho-Chk1 immunofluorescence imaging, higher = more signal
[5] = inhibitors of hydroxyurea-induced Chk1 phosphorylation, primary screen, imaging, HeLa, phospho-Chk1 nuclear intensity (AID 1187); conditions: hydroxyurea-induced phospho-Chk1 immunofluorescence imaging, higher = more signal

| SMILES | composite z-score [1] | composite z-score (XIP peptide (Xip251-270)) | z-score [2] | z-score [3] | z-score [4] | z-score [5] |
| --- | --- | --- | --- | --- | --- | --- |
| COc1ccccc1CN1C(=O)c2ccccc2[C@@]2(Cc3ccccc3N(C3CC3)C2=O)[C@@H]1c1ccc(CO)cc1 | -0.0699 (inactive) | 0.53 | 0.35 | -2.14 (inactive) | 0.315 (inactive) | 0.491 (inactive) |
| COc1cc2c(cc1OC)CN(C(=O)[C@@H]1[C@H]3C(=O)O[C@H](c4ccccc4)[C@H](c4ccccc4)N3[C@H](c3ccc(OCCO)cc3)[C@@]13C(=O)Nc1ccc(C#CCCO)cc13)CC2 | 1.17 (inactive) | 0.75 | -2.12 | 3.49 (inactive) | 0.0699 (inactive) | 0.595 (inactive) |
| O=C1O[C@H](c2ccccc2)[C@H](c2ccccc2)N2[C@H]1[C@@H](C(=O)NC[C@H](O)c1ccccc1)[C@]1(C(=O)Nc3ccccc31)[C@H]2c1ccccc1OCCO | 2.18 (inactive) | 0.807 | -0.635 | -3.48 (inactive) | -0.517 (inactive) | -0.538 (inactive) |
| C=CCC(OC(C)=O)[C@@H]1[C@@H](N(Cc2ccc(-c3ccccc3)cc2)C(=O)c2cccc3ccccc23)c2cc(OCCCO)ccc2N1C(=O)c1ccc2ccccc2n1 (stereo partly specified) | -0.0607 (inactive) | 0.328 | -0.714 | -1.42 (inactive) | -0.606 (inactive) | -0.368 (inactive) |
| CC(C)CNC(=O)[C@@]1(c2ccc([N+](=O)[O-])cc2)CC(=O)N(C(C)C)[C@@H]1c1ccc(CO)cc1 | -0.299 (inactive) | 0.131 | -0.253 | -1.21 (inactive) | -0.19 (inactive) | -0.0822 (inactive) |
| COc1ccccc1CN1C(=O)c2ccccc2[C@](Cc2ccccc2I)(C(=O)NCCN2CCOCC2)[C@@H]1c1ccc(CO)cc1 | -0.0028 (inactive) | 0.755 | -2.26 | -4.74 (inactive) | -0.252 (inactive) | 0.0168 (inactive) |
| COc1ccc([Si](C)(C)[C@@H]2[C@@H](CC(=O)N3Cc4ccccc4C[C@H]3CO)O[C@]3(C(=O)N(Cc4cccc(N5CCCCC5=O)c4)c4ccccc43)[C@H]2C)cc1 | 1.63 (inactive) | 0.737 | -2.91 | -2.57 (inactive) | -0.559 (inactive) | -0.304 (inactive) |
| C=CCOC(=O)[C@H]1[C@@H]2C(=O)O[C@@H](c3ccccc3)[C@@H](c3ccccc3)N2[C@@H](c2ccc(OCCOC(=O)[C@H]3C[C@H]4C(=O)N[C@@H](CCCCN(C)C)C(=O)N4[C@H]3c3ccc(O)cc3)cc2)[C@]12C(=O)Nc1ccccc12 | 0.275 (inactive) | 0.582 | -0.216 | 4.13 (inactive) | -0.685 (inactive) | -0.308 (inactive) |
| CCCN1C(=O)[C@@]2(Cc3ccccc3)N=C(c3ccc(OCCCO)cc3)O[C@H]2c2ccccc21 | 1.19 (inactive) | 0.808 | -2.38 | -4.39 (inactive) | 0.276 (inactive) | 0.555 (inactive) |
| COc1ccc([Si](C)(C)[C@@H]2[C@@H](CCO)O[C@]3(C(=O)N(Cc4cccc(N5C(=O)COc6ccccc65)c4)c4ccccc43)[C@H]2C)cc1 | -0.417 (inactive) | 0.763 | -2.78 | -1.01 (inactive) | -1.02 (inactive) | -1.18 (inactive) |
| Cc1ccccc1C(O)C1C=CC2C(=O)N(C)C(=O)C2N1Nc1ccc([N+](=O)[O-])cc1[N+](=O)[O-] (stereo unspecified) | 3.99 (inactive) | 0.476 | 0.368 | -4.08 (inactive) | 0.348 (inactive) | -0.0828 (inactive) |
| CCOC(=O)C[C@H]1[C@H](OC(=O)Cc2ccc3c(c2)OCO3)[C@@H](NC(=O)c2ccccc2)c2cc(OCCCO)ccc2N1C(=O)c1ccc2ccccc2n1 | -0.263 (inactive) | -0.101 | 0.93 | -3.68 (inactive) | -0.467 (inactive) | -0.259 (inactive) |
| COC(=O)C(CC#Cc1ccc2c(c1)[C@]1(C(=O)N2)[C@H](c2ccc(OCCO)cc2)N2[C@H](c3ccccc3)[C@H](c3ccccc3)OC(=O)[C@H]2[C@@H]1C(=O)O)C(=O)OC | 0.817 (inactive) | 0.862 | 0.663 | -5.67 (inactive) | 0.0445 (inactive) | 0.436 (inactive) |
| O=C1N(CCS(=O)(=O)c2ccccc2)c2ccccc2[C@H]2OC(c3ccc(OCCCO)cc3)=N[C@@]12CCS(=O)(=O)c1ccccc1 | 2.51 (inactive) | 0.776 | -2.05 | 0.758 (inactive) | 0.109 (inactive) | 0.545 (inactive) |
| COC(=O)[C@@]1(Cc2ccccc2)[C@H]2c3cc(C(=O)N(C)C)n(Cc4ccccn4)c3C[C@H]2CN1C(=O)c1ccccc1 | 1.08 (inactive) | 0.595 | -0.847 | -4.92 (inactive) | 0.545 (inactive) | 0.295 (inactive) |
| [N-]=[N+]=NCc1ccccc1C[C@]1(C(=O)NCCN2CCOCC2)N=C(c2ccc(OCCCO)cc2)O[C@H]1c1ccccc1 | 0.786 (inactive) | 0.817 | -2.42 | -6.23 (inactive) | 0.0479 (inactive) | 0.228 (inactive) |
| CC(C)N1C(=O)c2ccccc2[C@](C)(C(=O)O)[C@@H]1c1ccc(CO)cc1 | 0.202 (inactive) | 0.0967 | 0.859 | -1.63 (inactive) | 0.113 (inactive) | 0.318 (inactive) |
| CC(C)C[C@@H]1NC(=O)[C@@H]2C[C@H](C(=O)NCc3ccc(F)cc3)[C@H](c3ccc(O)cc3)N2C1=O | 0.8 (inactive) | 0.655 | -0.395 | -1.41 (inactive) | 0.13 (inactive) | 0.0555 (inactive) |
| COC(=O)[C@@]1(Cc2ccc(OC)cc2)[C@H]2c3cc(C(=O)N4CCCC4)n(Cc4ccc(C)o4)c3C[C@H]2CN1C(=O)c1ccccc1 | 0.0373 (inactive) | 0.283 | -1.77 | -5.91 (inactive) | -0.683 (inactive) | -1.38 (inactive) |
| CC(C)C[C@H]1NC(=O)[C@H](C)NC(=O)[C@@]23C(=O)N[C@@H](Cc4ccccc4)C2[C@H](C)[C@@]2(C)O[C@H]2C3/C=C/C/C=C\CNC1=O (stereo partly specified) | 1.2 (inactive) | 0.685 | 0.96 | -6.14 (inactive) | -0.454 (inactive) | -0.576 (inactive) |
| CC(C)CN1C(=O)[C@@]2(Cc3ccccc31)c1ccccc1C(=O)N(Cc1ccccc1)[C@H]2c1ccc(CO)cc1 | 2.02 (inactive) | -0.526 | -0.435 | -1.07 (inactive) | -0.0605 (inactive) | -0.197 (inactive) |
| [N-]=[N+]=NCc1ccccc1[C@H]1OC(c2ccc(OCCCO)cc2)=N[C@@]1(Cc1ccccc1N=[N+]=[N-])C(=O)NCCN1CCOCC1 | 0.175 (inactive) | 0.795 | -2.21 | -3.06 (inactive) | 0.0262 (inactive) | -0.0057 (inactive) |
| CC(C)CCC[C@@H](C)[C@H]1CC[C@@]2(C)C3=C(CC[C@]12C)[C@@]1(C)CC[C@H](OC(=O)C(C)(C)C)C(C)(C)C1CC3 (stereo partly specified) | 0.434 (inactive) | -0.0722 | -1.29 | -1.44 (inactive) | -1.13 (inactive) | -1.89 (inactive) |
| O=C1O[C@@H](c2ccccc2)[C@@H](c2ccccc2)N2[C@@H](c3ccc(O)cc3)[C@]3(C(=O)Nc4ccc(C#CC5=CCCCC5)cc43)[C@@H](C(=O)Nc3nc4ccccc4s3)[C@H]12 | 0.433 (inactive) | 0.708 | -0.775 | 3.56 (inactive) | -0.315 (inactive) | -0.363 (inactive) |
| Cc1ccc(S[C@]2(C(=O)NCCN3CCOCC3)CC(=O)N(C3Cc4ccccc4C3)[C@@H]2c2ccc(CO)cc2)cc1 | 0.487 (inactive) | 0.547 | -0.196 | -4.63 (inactive) | 0.672 (inactive) | 1 (inactive) |
| CCCC=C(CCC)[C@@H](NC(=O)Cc1ccccc1)c1ccc(C(=O)OC)cc1 | 0.349 (inactive) | 0.34 | -0.958 | -1.93 (inactive) | 0.374 (inactive) | -0.309 (inactive) |
